# ROS inducer: inducers of reactive oxygen species in cancer cells | ROS induction (% of piperlongumine), % at 10 µM | 2% of 46,000 active | U2OS ROS induction, H2DCF-DA fluorescence; in the data active = ROS induction above about 79%, passing the limit was not always enough;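 note: 0% = DMSO vehicle median and 100% = reference compound median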
# An asterisk follows results filed as active. The full list was thinned out, with hits kept by preference.
SMILES,ROS inducer
C[C@@H]1CN([C@H](C)CO)C(=O)CCCn2nncc2CO[C@H]1CN(C)C(=O)Oc1ccc2ccccc2c1,19.1
CO[C@H]1[C@H](O)[C@H](O[C@H]2CC[C@]3(C)C4CC[C@]5(C)C(C6=CC(=O)OC6)CC[C@]5(O)C4CC[C@@H]3C2)O[C@@H](C)[C@@H]1O (some centres not stated),-12.7
CCOC(=O)C1=C(N)Oc2c(c(=O)oc3ccccc23)C1c1ccccc1 (configuration not stated),-4.8
O=C1NCN(c2ccccc2)C12CCN(CCCOc1ccc(F)cc1)CC2,0.0
COC[C@H]([C@@H](O)[C@@H](O)C(=O)NCC[C@@H](C)c1nc(/C=C/C[C@H]2OC3(C[C@H](O)[C@H]2C)OC([C@@H](C[C@@H](O)[C@@H](C)[C@@H](O)[C@@H](C)/C=C(C)/C(C)=C/C=C/C(C)=C\C#N)OC)[C@@H](OP(=O)(O)O)C3(C)C)co1)N(C)C (some centres not stated),-20.3
C=C(CO)C(=O)O[C@H]1CC(=C)[C@@H]2C[C@H](O)C(=C)[C@@H]2[C@H]2OC(=O)C(=C)[C@@H]21,96.1*
CC[C@@]1(O)C(=O)OCc2c1cc1n(c2=O)-c2cc3ccccc3nc2C1,-9.7
O=C(c1ccco1)c1cn(CCCOc2ccccc2)c2ccccc12,16.4
COc1cc2c(cc1O)C1Cc3ccc(OC)c(O)c3CN1CC2 (configuration not stated),-0.4
O=C(CC[N+](=O)[O-])OC[C@H]1O[C@@H](O)[C@H](OC(=O)CC[N+](=O)[O-])[C@@H](OC(=O)CC[N+](=O)[O-])[C@@H]1OC(=O)CC[N+](=O)[O-],-9.9
O=C1NC(=O)N(c2ccccc2)C(=O)/C1=C/c1ccco1,83.0*
O=c1c2ccccc2[nH]c(=S)n1-c1cc(C(F)(F)F)cc(C(F)(F)F)c1,52.5
C=C1C(=O)O[C@@H]2/C=C(/C)CC/C=C(/C)C[C@@H](OC(=O)/C(=C/CO)CO)C12 (some centres not stated),66.3
C[C@@H]1CN([C@H](C)CO)C(=O)CCCn2nncc2CO[C@@H]1CN(C)C(=O)Oc1ccc2ccccc2c1,149.4*
Cc1[nH]c2ccccc2c1CCNCC(C)(C)C,5.2
C[C@@H]1O[C@@H](OC2CCC3(C)C4CCC5(C)C(C6=CC(=O)OC6)CCC5(O)C4CC[C@H]3C2)[C@H](O)[C@H](O)[C@H]1O (some centres not stated),8.1
C=C(CO)C(=O)O[C@H]1C/C(C)=C\CC/C(CO)=C\[C@H]2OC(=O)C(=C)[C@H]12,72.6
CSc1nc(-c2ccc(Cl)cc2)nn1C(=O)N(C)C,-9.0
Clc1cccc(N2CCNCC2)c1,-8.8
CCOC(=O)C1=C(N)Oc2c(c(=O)oc3ccccc23)C12C(=O)N(CC(=O)OC)c1ccccc12 (configuration not stated),97.1*
C/C1=C/[C@@H](C)C/C=C/[C@H]2[C@@H]3O[C@]3(C)[C@@H](C)[C@H]3[C@H](Cc4c[nH]c5ccccc45)NC(=O)[C@]32C(=O)/C=C\C(=O)[C@@H]1O,46.8
CN1CCN(CC(=O)Nc2ccc(Br)cc2C(=O)c2ccccc2)CC1,2.2
COC(=O)C12CC3CC(C(C)O)C1N(CCc1c2[nH]c2cc(OC)ccc12)C3 (configuration not stated),10.1
CC1(C)C(=O)C=C[C@@]2(C)C1C(=O)C(=O)[C@]1(C)C2CC[C@@]2(C)[C@H](c3ccoc3)C[C@H]3O[C@]321 (some centres not stated),178.5*
COC(=O)C1=COC(C)C2CN3CCc4c([nH]c5cc(OC)ccc45)C3CC12 (configuration not stated),103.3*
SMILES,ROS inducer
C/C=C/[C@@H]1[C@H]2C[C@@H](C)CC[C@@H]2C(C)=C[C@H]1C(=O)c1c(O)c(-c2ccc(O)cc2)c[nH]c1=O,-1.8
Cc1nc(-c2ccccc2)nc(OC(=O)N(C)C)c1Oc1cccc(C(F)(F)F)c1,27.6
CN(C(=O)c1ccc(Cl)cc1)c1ccc(Cl)cc1C(=O)c1ccccc1,-0.5
CSC1=NN1c1cc(C)nc(N)n1,-4.1
CC(O)CN1CC2CC(C1)c1cccc(=O)n1C2 (configuration not stated),-4.8
CCc1ccc(CN2CCN(Cc3ccc(CC)cc3)CC2)cc1,34.4
CCN(CC)CCc1c(C)c2ccc(O)cc2oc1=O,-14.7
CC(C)Sc1nnc(OC(=O)N(C)C)n1-c1cccc(C(F)(F)F)c1,-13.7
O=C(c1ccc2nc(N3CCCCC3)sc2c1)N1CCC2(CC1)OCCO2,-6.7
CO[C@H](C)C(O)(C(=O)OCC1=CCN2CC[C@H](O)[C@@H]12)C(C)C (some centres not stated),-2.5
O=C(CCCN1CCC2(CC1)C(=O)NCN2c1ccccc1)c1ccc(F)cc1,98.1*
CNc1ccccc1C(=O)O,5.9
CC[C@@]12CCCN3CC[C@]4(c5cccc(OC)c5N(C(C)=O)[C@@H]4CC1)[C@H]32,-8.1
C[CH2][Hg][S]c1ccccc1C(=O)O,135.9*
N#CC(C#N)=NNc1ccc(OC(F)(F)F)cc1,30.4
